Rows were chosen to be rich in hits. Some 3.5% of all compounds tested hit in one or more screens of this group.
TbPYK inhibitor = qHTS of Trypanosoma Brucei Inhibitors | TbPYK enzyme, Kinase-Glo Plus ATP luminescence, 45 min | pyruvate kinase (Trypanosoma brucei), Q57TT1 | 410,000 compounds, 0.12% hits | Potency, µM (titrated, usually from 76.8 µM), for inactives: top-dose activity, negative = inhibition, usual class: inhibitors; also: % is scaled to controls: 0 for no effect and ±100 for the full control effect; nearly all actives have a fitted effect of over 50% in size
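T. brucei PYK with substrate was exposed to pin-transferred compounds across a concentration series, then started with 130 uM ADP (final). After 45 min at room temperature, Kinase-Glo Plus luminescence was read, normalized and curve-fitted.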
RE007 growth inh = qHTS Assay for Inhibitors of the HIV-1 protein Vpr; S. pombe RE007 Vpr strain, BacTiter-Glo ATP luminescence, 24 h; Potency, µM (highest dose often 92.2 µM), for inactives: at the top dose activity change, negative = less growth, hits mostly inhibitors; 360,000 compounds, 0.21% hits; AID 651644, 2012; active = well fitted falling curve with a large enough effect; inconclusive = small, poorly fitted or top-dose-only effect; inactive = no such curve, though single readings can be large or run the other way; also: % is scaled to controls: 0 for no effect and ±100 for the full control effect; nearly all actives have a fitted effect of over 50% in size
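Fission yeast RE007 carrying one integrated HIV-1 vpr copy, seeded at OD 0.01 in PMG+AL medium with 23 nL pinned compound. Grown 24 h at 30 degrees; viability read by BacTiter-Glo luminescence after 5 min.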
NS1 function inh = qHTS Assay for Inhibitors of Influenza NS1 Protein Function. Potency, µM (titrated, usually from 46.1 µM), without a hit: at the top dose activity, positive = more growth. 270,000 compounds, 0.4% hits; calls by dose curve; also: actives are rising curves; nearly all actives have a fitted effect of over 50% in size
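A cell-based growth assay was used: compounds that relieve NS1-induced slow growth of budding yeast raise OD600. Assay medium was yeast nitrogen base with ammonium sulphate and -URA supplement, pH 6.0, with 2% galactose.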
Sm TGR inh = qHTS Assay for the Inhibitors of Schistosoma Mansoni Peroxiredoxins | Schistosoma mansoni thioredoxin glutathione reductase (TGR), Q962Y6 | purified TGR, DTNB reduction, TNB absorbance 405 nm | 360,000 compounds, 3% hits | AID 485364, 2010 | Potency, µM (top dose mostly 114 µM), for inactives: top-dose activity change, negative = inhibition, usual class: inhibitors; also: % is scaled to controls: 0 for no effect and ±100 for the full control effect; nearly all actives have a fitted effect of over 60% in size
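TGR 20 nM + NADPH 100 uM (dispensed conc.), cpd preinc 15 min RT; start with NADPH (500 uM addition) then DTNB (15 mM addition). Kinetic TNB absorbance, 405 nm filter. Four-parameter Hill fit across titration.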
LmPK inhibitor = qHTS Assay for Inhibitors of Leishmania Mexicana Pyruvate Kinase (LmPK); purified LmPK, Kinase-Glo ATP luminescence, 1 h; Potency, µM (series often up to 57.5 µM), for the others: top-dose activity change, negative = inhibition, hits mostly inhibitors; 290,000 compounds, 0.37% hits; AID 1721, 2009; also: % is scaled to controls: 0 for no effect and ±100 for the full control effect
Target sequence (Q27686 whole entry, looked up): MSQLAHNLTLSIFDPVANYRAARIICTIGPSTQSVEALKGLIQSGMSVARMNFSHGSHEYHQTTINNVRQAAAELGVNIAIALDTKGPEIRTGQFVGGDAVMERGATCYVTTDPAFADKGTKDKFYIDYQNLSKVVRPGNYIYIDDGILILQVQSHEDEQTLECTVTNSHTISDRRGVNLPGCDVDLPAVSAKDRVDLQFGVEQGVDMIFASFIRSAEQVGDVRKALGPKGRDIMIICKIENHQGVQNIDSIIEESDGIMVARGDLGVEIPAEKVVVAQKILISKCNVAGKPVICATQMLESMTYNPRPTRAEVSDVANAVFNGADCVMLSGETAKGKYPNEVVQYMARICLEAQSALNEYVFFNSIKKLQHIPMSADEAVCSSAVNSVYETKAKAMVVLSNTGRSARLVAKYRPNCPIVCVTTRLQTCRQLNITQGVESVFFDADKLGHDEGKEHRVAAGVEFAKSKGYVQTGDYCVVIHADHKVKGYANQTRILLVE
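ATP generated from ADP (0.1 mM) and PEP (0.5 mM) by 0.1 nM LmPK over 1 h at room temperature (pH 7.2 imidazole buffer) was detected by coupled luciferase luminescence. Values were normalized to uninhibited and no-enzyme wells.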
Giardia FBPA inh = qHTS Assay for Inhibitors of Fructose-1,6-bisphosphate Aldolase from Giardia Lamblia; 290,000 compounds, 0.71% hits; A8B2U2; Potency, µM (doses to about 59.6 µM), inactives show at the highest dose activity, negative = inhibition, actives largely listed as inhibitors; purified Giardia FBPA; also: % is scaled to controls: 0 for no effect and ±100 for the full control effect; nearly all actives have a fitted effect of over 55% in size
Target sequence (A8B2U2 whole entry, looked up): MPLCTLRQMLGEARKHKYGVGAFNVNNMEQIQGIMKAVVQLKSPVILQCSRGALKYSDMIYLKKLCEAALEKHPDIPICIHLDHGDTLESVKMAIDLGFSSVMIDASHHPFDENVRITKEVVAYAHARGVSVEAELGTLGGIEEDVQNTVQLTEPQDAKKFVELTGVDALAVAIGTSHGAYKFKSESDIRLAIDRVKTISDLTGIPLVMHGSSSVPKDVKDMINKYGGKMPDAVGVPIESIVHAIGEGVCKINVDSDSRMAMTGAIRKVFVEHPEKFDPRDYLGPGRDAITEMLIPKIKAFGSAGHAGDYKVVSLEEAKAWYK
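40 nM FBPA preincubated 10 min at RT with compound (up to 57.5 uM final), then substrate plus GAPDH/TPI/NAD/arsenate coupling and diaphorase/resazurin added. Fluorescence read after 20 min at RT, 525/598 nm.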
Starred values were filed as active, the others as inactive; ? = inconclusive; · = no result given; ! = a repeat was not active. Unless noted, calls follow the shape of the dose curve; as a rule, active = well fitted curve in the direction sought with a large enough effect; inconclusive = small, poorly fitted or top-dose-only effect, or another doubt; inactive = no such curve, though single readings can be large; an effect the other way counts as inactive or inconclusive. Potency is read from the fitted curve at half-maximal effect.

SMILES | TbPYK inhibitor | RE007 growth inh | NS1 function inh | Sm TGR inh | LmPK inhibitor | Giardia FBPA inh
O=C1C=CC(=O)N1c1ccc2c(c1)Cc1cc(F)ccc1-2 | ? | 2.82µM* | · | · | · | ·
CCOC(=O)/C(C(C)=O)=C1/OC(=O)c2ccccc21 | 0.0% | 4.7% | 0.3% | 11.2µM* | -8.7% | 4.2%
CCCCn1c(SCC(=O)NCc2ccco2)nc2ccc(N3CCOCC3)cc2c1=O | 19.2% | -0.3% | -31.0% | 28.2µM* | 1.6% | ?
C/C=C/C=C\C(=O)Nc1cccc(C2=NOC3(C2)C[C@@H](C(N)=O)N(C(=O)c2cc([N+](=O)[O-])cc([N+](=O)[O-])c2)C3)c1 (stereo not given in full) | -3.3% | -5.8% | -5.6% | 3.55µM* | 4.7% | -25.0%
O=C(NNS(=O)(=O)c1ccccc1)c1ccc([N+](=O)[O-])cc1 | 0.4% | 4.9% | 5.4% | 0.2% | -4.8% | -23.9%
COc1ccc(CNC(=O)CN2N=C(c3ccc(Cl)cc3)CCC2=O)cc1 | 1.5% | · | · | 0.4% | · | ·
Cc1oc2c(c1C(=O)Nc1ccc(Cl)cc1F)C1=NCCN1C=N2 | -4.8% | · | · | 1.4% | · | ·
O=C(Nc1nccs1)C1CC(=O)N(Cc2ccco2)C1 (stereo not given) | 1.1% | 5.3% | · | 10µM* | 4.4% | 0.2%
COc1cccc(C(=O)/C=C/Nc2cccc(O)c2)c1 | ? | -11.7% | -70.3% | -0.7% | 14.1µM* | -10.1%
CCCCCC(O)C=CC1C(O)CC(O)C1CC=CCCCC(=O)O (stereo not given) | 3.8% | 13.6% | · | · | · | ·
CCc1nn(CC(=O)NCc2ccc(OC)cc2OC)c(=O)c2cc3c(OC)cccc3n12 | 2.3% | · | · | 0.8% | · | ·
CCOC(=O)CCn1c(=O)c2cccn2c2cccnc21 | 1.4% | · | · | 0.5% | · | ·
O=C(O)c1ccc(S(=O)(=O)N[C@H](Cc2ccc(O)cc2)C(=O)O)cc1 | · | · | · | ? | · | 16.1%
COc1ccc(-c2c(C)nn3c(-c4ccccc4)cc(-c4ccccc4)nc23)cc1 | -2.8% | · | · | -3.7% | · | ·
Cc1cccc(NC(=O)c2cc3ccccc3o2)c1 | -10.0% | -29.9% | -35.0% | -2.9% | 14.1µM* | ?
Cc1ccc(NC(=O)CCn2cccc2)cc1Cl | -10.0% | -9.1% | -8.8% | 35.5µM* | 3.4% | -7.2%
O=C(N/N=C/c1c(O)n(-c2ccccc2)c(=O)[nH]c1=O)c1ccncc1 | 2.6% | -8.7% | 17.6% | 39.8µM* | -4.9% | -0.4%
Cc1ccc(C)c(Nc2ncnc3onc(C)c23)c1 | 3.9% | · | · | -1.0% | · | ·
N[C@@H](COC(c1cccc(F)c1)c1ccccc1OCc1ccccc1)C(=O)O (stereo not given in full) | · | · | · | · | · | -20.1%
Cc1ccc(C(=O)NC(=C(Cl)Cl)S(=O)(=O)c2ccc(C)cc2)cc1 | -8.4% | 6.9% | 2.2% | 17.8µM* | 1.1% | 0.1%
Cc1ccc(C)n1-c1ccc(N(C)C)cc1 | -9.2% | -17.0% | · | 31.6µM* | -11.0% | ?
Cn1cccc1-c1cc2n(n1)CCC(=O)N2CCCC(=O)NCc1cccc(Cl)c1 | 0.3% | · | · | -22.4% | · | ·
COC(=O)c1ccc(C2Nc3ccc(/C(C)=N/NC(=O)C(OC)c4ccccc4)cc3C3C=CCC32)cc1 (stereo not given) | ? | 10.5% | ? | 7.94µM* | -6.2% | ·
CC1(C)CC(=O)C2=C(C1)OC(N)=C(C#N)C2c1ccoc1 (stereo not given) | 6.1% | -1.9% | · | -15.4% | 3.6% | -14.2%
O=C1C(C2=C(O)c3ccccc3C2=O)=Nc2ccccc21 | ? | ? | -34.5% | ? | 17.8µM* | -20.9%
SMILES | TbPYK inhibitor | RE007 growth inh | NS1 function inh | Sm TGR inh | LmPK inhibitor | Giardia FBPA inh
CC(C)CC1NC(=O)N(CC(=O)Nc2ccc(-c3ccccc3)cc2)C1=O (stereo not given) | 0.6% | 5.8% | · | -7.5% | · | ·
N#CC(c1ccccc1)C1CCN(Cc2ccccc2)CC1 (stereo not given) | -9.7% | -6.7% | 0.0% | 89.1µM* | 1.4% | -18.0%
CCOC(=O)/C(C#N)=C1/C(=O)N(Cc2ccccc2)c2ccccc21 | -0.7% | -8.6% | · | 0.3% | -6.6% | 9.98µM*
O=[N+]([O-])c1cnc(Sc2ccncn2)s1 | -0.6% | 1µM* | -71.3% | 0.316µM* | 4.0% | -5.5%
Cc1ccc(NC(=O)Nc2cccnc2)cc1Cl | -1.9% | 6.8% | -9.0% | 6.7% | 8.2% | 5.9%
CS(=O)(=O)c1ccc(Sc2nc3ccccc3[nH]2)c([N+](=O)[O-])c1 | 3.5% | 17.7% | -17.1% | -15.5% | -1.9% | -14.3%
C#CCOCCOCCOCCNc1nc(N2CCN(C(=O)[C@H](CCCCN)n3cc(CC(C)O)nn3)CC2)nc(N2CCN(C(=O)[C@H](Cc3ccc(O)cc3)n3cc(CCO)nn3)CC2)n1 (stereo not given in full) | -1.0% | 8.9% | · | · | · | ·
CN(Cc1ccco1)S(=O)(=O)c1nnc(NC(=O)c2cccc(Cl)c2)s1 | ? | -0.7% | -6.2% | 7.94µM*! | 5.0% | ·
O=C(Nc1ccc(Cl)c(C(F)(F)F)c1)C1CCN(S(=O)(=O)c2cccc3nonc23)CC1 | -4.5% | · | · | 0.9% | · | ·
Cc1ccc(C(=O)C2=C(O)C(=O)N(c3ncccn3)C2c2cccc(Cl)c2)o1 (stereo not given) | · | · | 2.9% | 11.2µM* | 3.8% | -25.6%
COc1cc(Cl)c(NC(=O)c2cc3ccccn3n2)c(OC)c1 | -4.9% | · | · | -0.8% | · | ·
CS(=O)(=O)c1ccc(Sc2nc3ccccc3s2)c([N+](=O)[O-])c1 | 4.4% | 10.8% | 8.5% | ? | 3.0% | 4.0%
COc1ccc(-c2ccc(=O)n(CC(=O)Nc3ccccc3C(F)(F)F)n2)cc1 | -4.4% | · | · | 6.8% | · | ·
Cc1nn(-c2ccccc2)c(-n2cccc2)c1C(=O)N1CCN(c2ccccc2)CC1 | 0.3% | · | · | 2.7% | · | ·
CCc1oc(C(=O)O)cc1COC | -3.4% | -4.8% | -3.5% | -10.0% | 9.1% | -1.8%
C=CCn1c(Cc2c(C)[nH]c3ccccc23)nnc1SCC(=O)NCc1ccc(F)cc1 | -19.9% | 2.6% | -2.3% | 31.6µM* | 2.4% | 0.3%
Cc1csc(N/N=C/c2ccc([N+](=O)[O-])cc2)n1 | -4.4% | -16.1% | -11.7% | 2.3% | 2.4% | -16.5%
Cc1nnc(NC(=O)CSc2cn(Cc3ccccc3)c3ccccc23)s1 | -13.9% | 8.4% | 3.3% | -29.6% | 8.4% | 1.6%

Assay outcomes from PubChem BioAssay.
